Measured values published in PubChem BioAssay AID1159580 (chemical genetic matrix, 2015).
Hit rate of the full screen: of about 5,500 compounds, about 2,000 (36%) were called active. About 18% were inconclusive and are not listed. No stated cut-off is given here; in the data, active means normalized growth mostly below about 0.91 (no sharp cut-off); inconclusive means no clear call, values can overlap the other calls; inactive means mostly above about 0.92. The list shows a part of the results.

Assay: chemical genetic growth profiling, strain panel (AID 1159580);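 further: tested at 20 µM; growth read once vehicle control cultures reached saturation at 30 °C; 1 = growth at the plate median or of vehicle wells; lower values mean less growth of the strain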
Settings: growth OD

Measured: normalized growth

S=P(N1CC1)(N1CC1)N1CC1
inactive: S. cerevisiae deletion strains, locus YKL009W, strain mrt4, active compounds read low 0.99 | S. cerevisiae deletion strains, locus YKL068W, active compounds read low 1.01 | S. cerevisiae deletion strains, locus YKL085W, strain MDH1 (second series), active compounds read low 0.997 | S. cerevisiae deletion strains, locus YKL085W, strain MDH1, active compounds read low 0.997 | S. cerevisiae deletion strains, locus YKL160W, strain elf1, active compounds read low 1.01 | S. cerevisiae deletion strains, locus YKL190W, strain CNB1, active compounds read low 1 | S. cerevisiae deletion strains, locus YKR001C, strain vps1, active compounds read low 0.994 | S. cerevisiae deletion strains, locus YKR026C, strain gcn3, active compounds read low 0.976 | S. cerevisiae deletion strains, locus YKR091W, strain srl3, active compounds read low 1 | S. cerevisiae deletion strains, locus YLL001W, strain dnm1, active compounds read low 1 | S. cerevisiae deletion strains, locus YLL026W, active compounds read low 1 | S. cerevisiae deletion strains, locus YLL041C, strain sdh2, active compounds read low 1.01 | S. cerevisiae deletion strains, locus YLR027C, strain aat2, active compounds read low 1.01 | S. cerevisiae deletion strains, locus YLR039C, strain RIC1, active compounds read low 1.03 | S. cerevisiae deletion strains, locus YLR058C, strain SHM2, active compounds read low 1.01 | S. cerevisiae deletion strains, locus YLR102C, strain apc9, active compounds read low 1.01 | S. cerevisiae deletion strains, locus YLR113W, strain HOG1, active compounds read low 0.995 | S. cerevisiae deletion strains, locus YLR221C, strain rsa3, active compounds read low 0.996 | S. cerevisiae deletion strains, locus YLR258W, strain gsy2, active compounds read low 1.01 | S. cerevisiae deletion strains, locus YLR262C, strain YPT6 (second series), active compounds read low 1.02 | S. cerevisiae deletion strains, locus YLR262C, strain YPT6, active compounds read low 1.02 | S. cerevisiae deletion strains, locus YLR268W, strain sec22, active compounds read low 0.989 | S. cerevisiae deletion strains, locus YLR320W, strain mms22, active compounds read low 0.994 | S. cerevisiae deletion strains, locus YLR330W, strain CHS5, active compounds read low 1.01 | S. cerevisiae deletion strains, locus YLR342W, strain FKS1 (second series), active compounds read low 1.03 | S. cerevisiae deletion strains, locus YLR342W, strain FKS1, active compounds read low 1.01 | S. cerevisiae deletion strains, locus YLR357W, strain rsc2, active compounds read low 1.03 | S. cerevisiae deletion strains, locus YLR370C, strain arc18, active compounds read low 1.01 | S. cerevisiae deletion strains, locus YLR371W, strain rom2, active compounds read low 1.01 | S. cerevisiae deletion strains, locus YLR384C, strain iki3, active compounds read low 0.994 | S. cerevisiae deletion strains, locus YLR418C, strain cdc73, active compounds read low 0.977 | S. cerevisiae deletion strains, locus YML016C, strain PPZ1, active compounds read low 1 | S. cerevisiae deletion strains, locus YML032C, strain rad52, active compounds read low 1 | S. cerevisiae deletion strains, locus YML120C, strain ndi1, active compounds read low 1.01 | S. cerevisiae deletion strains, locus YML124C, strain tub3, active compounds read low 1 | S. cerevisiae deletion strains, locus YMR058W, strain fet3, active compounds read low 1.02 | S. cerevisiae deletion strains, locus YMR078C, strain ctf18, active compounds read low 1 | S. cerevisiae deletion strains, locus YMR125W, strain sto1, active compounds read low 1 | S. cerevisiae deletion strains, locus YMR129W, active compounds read low 1.01 | S. cerevisiae deletion strains, locus YMR205C, strain PFK2, active compounds read low 1.01 | S. cerevisiae deletion strains, locus YMR223W, strain ubp8, active compounds read low 1 | S. cerevisiae deletion strains, locus YMR231W, strain pep5, active compounds read low 0.993 | S. cerevisiae deletion strains, locus YMR263W, strain SAP30, active compounds read low 1.02 | S. cerevisiae deletion strains, locus YMR307W, strain GAS1, active compounds read low 1.04 | S. cerevisiae deletion strains, locus YNL067W, strain RPL9B, active compounds read low 1.01 | S. cerevisiae deletion strains, locus YNL071W, strain lat1, active compounds read low 1.02 | S. cerevisiae deletion strains, locus YNL128W, strain TEP1, active compounds read low 1.01 | S. cerevisiae deletion strains, locus YNL153C, strain GIM3, active compounds read low 0.997 | S. cerevisiae deletion strains, locus YNL183C, strain NPR1, active compounds read low 0.932 | S. cerevisiae deletion strains, locus YNL209W, strain ssb2, active compounds read low 1.02 | S. cerevisiae deletion strains, locus YNL233W, strain BNI4, active compounds read low 0.998 | S. cerevisiae deletion strains, locus YNL248C, strain rpa49, active compounds read low 0.999 | S. cerevisiae deletion strains, locus YNL250W, strain rad50, active compounds read low 0.995 | S. cerevisiae deletion strains, locus YNL271C, strain bni1, active compounds read low 1.01 | S. cerevisiae deletion strains, locus YNL298W, strain CLA4, active compounds read low 1.02 | S. cerevisiae deletion strains, locus YNL307C, strain MCK1, active compounds read low 1.01 | S. cerevisiae deletion strains, locus YNL322C, strain KRE1 (second series), active compounds read low 1.01 | S. cerevisiae deletion strains, locus YNL322C, strain KRE1, active compounds read low 1.01 | S. cerevisiae deletion strains, locus YNR049C, strain mso1, active compounds read low 1.01 | S. cerevisiae deletion strains, locus YNR052C, strain pop2, active compounds read low 1 | S. cerevisiae deletion strains, locus YOL006C, strain TOP1, active compounds read low 1.04 | S. cerevisiae deletion strains, locus YOL012C, strain htz1 0.982 | S. cerevisiae deletion strains, locus YOL147C, strain pex11, active compounds read low 1.04 | S. cerevisiae deletion strains, locus YOR001W, strain rrp6, active compounds read low 1.01 | S. cerevisiae deletion strains, locus YOR061W, strain CKA2, active compounds read low 1.01 | S. cerevisiae deletion strains, locus YOR069W, strain VPS5, active compounds read low 0.992 | S. cerevisiae deletion strains, locus YOR070C, strain gyp1, active compounds read low 1.01 | S. cerevisiae deletion strains, locus YOR080W, strain dia2, active compounds read low 1 | S. cerevisiae deletion strains, locus YOR083W, strain WHI5, active compounds read low 0.997 | S. cerevisiae deletion strains, locus YOR106W, strain vam3, active compounds read low 0.997 | S. cerevisiae deletion strains, locus YOR136W, strain idh2, active compounds read low 1 | S. cerevisiae deletion strains, locus YOR144C, strain elg1, active compounds read low 1.01 | S. cerevisiae deletion strains, locus YOR184W, strain ser1, active compounds read low 1.01 | S. cerevisiae deletion strains, locus YOR231W, strain MKK1, active compounds read low 1 | S. cerevisiae deletion strains, locus YOR265W, strain rbl2, active compounds read low 1.01 | S. cerevisiae deletion strains, locus YOR270C, strain vph1, active compounds read low 1.01 | S. cerevisiae deletion strains, locus YOR290C, strain snf2, active compounds read low 1.01 | S. cerevisiae deletion strains, locus YOR316C, strain cot1, active compounds read low 1 | S. cerevisiae deletion strains, locus YPL051W, strain arl3, active compounds read low 1.01 | S. cerevisiae deletion strains, locus YPL055C, strain LGE1, active compounds read low 0.989 | S. cerevisiae deletion strains, locus YPL078C, strain atp4, active compounds read low 1.01 | S. cerevisiae deletion strains, locus YPL106C, strain sse1, active compounds read low 1.02 | S. cerevisiae deletion strains, locus YPL240C, strain hsp82, active compounds read low 0.996 | S. cerevisiae deletion strains, locus YPL241C, strain CIN2, active compounds read low 0.991 | S. cerevisiae deletion strains, locus YPL256C, strain CLN2, active compounds read low 0.991 | S. cerevisiae deletion strains, locus YPR119W, strain clb2, active compounds read low 1.01 | S. cerevisiae deletion strains, locus YPR141C, strain kar3, active compounds read low 0.996 | S. cerevisiae deletion strains, locus YPR163C, strain tif3, active compounds read low 1 | S. cerevisiae deletion strains, locus YPR167C, strain met16, active compounds read low 0.992 | S. cerevisiae deletion strains, strain wtn01, active compounds read low 0.983 | S. cerevisiae strains, strain wild type, active compounds read low 1.01
